In the supplement of paper PMC12350171:
Where a name gives a salt, the structure may show the parent alone. Unmarked numbers belong to inactive results.

What was measured:
Conditions in all cases: 20 µM
[1] = test system: Salmonella enterica typhimurium; assay: growth AUC normalised to DMSO control (fraction of control); higher = less growth inhibition, active = hit call of the paper
Procedure, shortened: (§1)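 Hemin and NAD were added to the medium for Haemophilus parainfluenzae. All pathogens, after two anaerobic passages, were inoculated at a starting OD578 of 0.01 into pre-reduced mGAM plates with 20 μM compound and 1% DMSO under breathable seals, and OD578 was read hourly for 24 h in three biological replicates. AUC of each growth curve was obtained with the trapezoidal rule up to the exponential-to-stationary transition and normalised to DMSO controls from the same plate.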

Shigella flexneri = assay: as above
Procedure, shortened: as §1

Vibrio cholerae = assay: as above
Procedure, shortened: as §1

[2] = test system: Yersinia pseudotuberculosis; assay: as above
Procedure, shortened: as §1

P. vulgatus RND KO = assay: growth AUC normalised to DMSO control (median) (fraction of control); higher = less growth inhibition, active = hit call of the paper
Procedure, shortened: (§2)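 Anaerobic growth was tracked hourly at OD578 for 24 h in 96-well plates of mGAM seeded at OD578 0.01 with each approved-drug library compound at 20 μM and 1% DMSO. Strains had first been passaged twice overnight without oxygen. Three biological replicates were run. The reported median is the area under the curve, calculated by the trapezoidal rule on curves truncated at entry into stationary phase and normalised to vehicle wells on the same plate.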

P. vulgatus WT = assay: as above
Procedure, shortened: as §2

[3] = test system: S. enterica typhimurium WT; assay: as above
Procedure, shortened: as §2

[4] = test system: S. enterica typhimurium tolC KO; assay: as above
Procedure, shortened: as §2
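For growth AUC normalised to DMSO control (median) in this document: active when median AUC fell below 0.1.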

SMILES | growth AUC normalised to DMSO control [1] | growth AUC normalised to DMSO control (Shigella flexneri) | growth AUC normalised to DMSO control (Vibrio cholerae) | growth AUC normalised to DMSO control [2] | growth AUC normalised to DMSO control (P. vulgatus RND KO) | growth AUC normalised to DMSO control (P. vulgatus WT) | growth AUC normalised to DMSO control [3] | growth AUC normalised to DMSO control [4]
CNCC[C@@H](Oc1ccccc1C)c1ccccc1 [Tomoxetine hydrochloride] | 1.01 | 1.02 | 1.01 | 1 | 0.954 | 0.969 | 0.996 | 0.974
CN(C)CCOC(c1ccccc1)c1ccccc1.Cn1c(=O)c2[nH]c(Cl)nc2n(C)c1=O [Dimenhydrinate] | 0.975 | 0.984 | 0.933 | 0.982 | 1.01 | 1 | 0.988 | 0.983
Cn1c(=O)c2c(ncn2C)n(C)c1=O [Caffeine] |  | 1.04 | 1.03 | 1.01 | 1.02 | 1.02 | 0.993 | 0.999
CC(C)(C)NC[C@H](O)COc1ccccc1C1CCCC1 [Penbutolol sulfate] | 1.01 | 1.02 | 1 | 1.02 | 0.994 | 1.01 | 1 | 0.947
O=C1CCC(N2C(=O)c3ccccc3C2=O)C(=O)N1 (stereo not given) [Thalidomide] | 0.994 | 0.971 | 0.996 | 0.988 | 0.999 | 1.01 | 1 | 1
CN1CCCC(CC2c3ccccc3Sc3ccccc32)C1 (stereo not given) [Metixene hydrochloride] | 0.987 | 1 | 0.944 | 1 | 0.774 | 0.704 | 1.01 | 0.923
CCCC(=O)Nc1ncnc2c1ncn2[C@@H]1O[C@@H]2COP(=O)(O)O[C@H]2[C@H]1OC(=O)CCC [Bucladesine sodium salt] |  | 1 | 1.01 | 0.998 | 1.02 | 1.01 | 1.01 | 1.01
COc1c(N2C[C@@H]3CCCN[C@@H]3C2)c(F)cc2c(=O)c(C(=O)O)cn(C3CC3)c12 [Moxifloxacin] | 0.00585 (active) | 0.0275 (active) | 0.0211 (active) | 0.0337 (active) | 0.017 (active) | 0.0128 (active) | 0.0075 (active) | 0.00519 (active)
CCn1cc(C(=O)O)c(=O)c2cnc(N3CCNCC3)nc21 [Pipemidic acid] |  | 0.113 (active) | 0.0338 (active) | 0.0731 (active) | 1.02 | 0.996 | 0.107 | 0.04 (active)
NC(=O)c1cc[n+](CC2=C(C(=O)[O-])N3C(=O)[C@@H](NC(=O)[C@@H](c4ccccc4)S(=O)(=O)O)[C@H]3SC2)cc1 [Cefsulodin sodium salt] | 0.944 | 0.999 | 0.976 | 0.865 (active) |  | 0.983 | 1 | 0.978
CC1CS(=O)(=O)CCN1/N=C/c1ccc([N+](=O)[O-])o1 (stereo not given) [Nifurtimox] | 0.981 | 0.947 | 0.00876 (active) | 0.99 | 0.0205 (active) | 0.00686 (active) | 0.995 | 0.962
Cc1onc(-c2c(F)cccc2Cl)c1C(=O)N[C@@H]1C(=O)N2[C@@H]1SC(C)(C)[C@@H]2C(=O)O [Flucloxacillin sodium] | 0.993 | 1.01 | 0.999 | 0.989 |  | 0.132 | 1.02 | 0.0123 (active)
O=c1cc(-c2ccc(O)c(O)c2)oc2cc(O)cc(O)c12 [Luteolin] |  | 1 | 0.976 | 0.978 | 0.987 | 1.02 | 0.993 | 0.878
CN(Cc1cnc2nc(N)nc(N)c2n1)c1ccc(C(=O)N[C@@H](CCC(=O)O)C(=O)O)cc1 [Amethopterin] | 0.983 | 0.948 | 0.912 | 0.982 |  | 0.916 | 0.997 | 0.7
CN1C(C(=O)Nc2ccccn2)=C(O)c2sccc2S1(=O)=O [Tenoxicam] |  | 0.94 | 0.791 (active) | 0.993 | 0.97 | 0.969 | 1 | 0.956
CCOc1ccc2ccccc2c1C(=O)N[C@@H]1C(=O)N2[C@@H]1SC(C)(C)[C@@H]2C(=O)O [Nafcillin sodium salt monohydrate] | 0.981 | 0.973 | 0.96 | 0.967 |  |  | 1 | 
CCN1CCN(C(=O)N[C@@H](C(=O)N[C@@H]2C(=O)N3[C@@H]2SC(C)(C)[C@@H]3C(=O)O)c2ccccc2)C(=O)C1=O [Piperacillin sodium salt] |  | 0.098 (active) | 0.63 (active) | 0.291 (active) | 0.0135 (active) | 0.0163 (active) | 0.734 | 0.00671 (active)

SMILES | growth AUC normalised to DMSO control [1] | growth AUC normalised to DMSO control (Shigella flexneri) | growth AUC normalised to DMSO control (Vibrio cholerae) | growth AUC normalised to DMSO control [2] | growth AUC normalised to DMSO control (P. vulgatus RND KO) | growth AUC normalised to DMSO control (P. vulgatus WT) | growth AUC normalised to DMSO control [3] | growth AUC normalised to DMSO control [4]
NNc1nncc2ccccc12 [Hydralazine hydrochloride] |  | 1.04 | 1.06 | 1.03 | 1.01 | 1.04 | 0.996 | 0.992
Cc1onc(-c2ccccc2Cl)c1C(=O)N[C@@H]1C(=O)N2[C@@H]1SC(C)(C)[C@@H]2C(=O)O [Cloxacillin sodium salt] | 1.01 | 1 | 0.99 | 1.01 |  |  | 0.994 | 0.0356 (active)
CN(C)CCCO[C@@H]1[C@H]2OC(C)(C)O[C@H]2O[C@@H]1[C@H](O)CO [Amiprilose hydrochloride] | 0.904 | 1 | 0.986 | 0.997 | 0.969 | 0.966 | 1.01 | 1
Cn1c(=O)c2[nH]cnc2n(C)c1=O [Aminophylline] |  | 1.03 | 1.03 | 0.979 | 1.03 | 1.05 | 0.993 | 1.01
O=C(O)[C@H]1/C(=C/CO)O[C@@H]2CC(=O)N21 [Clavulanate potassium salt] | 1.01 | 1.03 | 1.08 | 1.03 |  | 1.12 | 0.995 | 0.999
CCOC(=O)OC(C)OC(=O)[C@@H]1N2C(=O)[C@@H](NC(=O)[C@H](N)c3ccccc3)[C@H]2SC1(C)C (stereo not given in full) [Bacampicillin hydrochloride] | 0.00881 (active) | 0.0323 (active) | 1 | 0.277 (active) |  |  | 0.154 | 0.0179 (active)
C[C@H](O)[C@H](O)[C@H]1CNc2[nH]c(N)nc(=O)c2N1 [Sapropterin dihydrochloride] |  |  |  |  | 1.04 | 1.05 | 1.01 | 0.977
CC(C)Nc1ncccn1 [Isaxonine] |  |  |  |  | 0.976 | 0.953 | 0.999 | 1
O=C1c2cccc3c2[C@H](CCC3)CN1[C@@H]1CN2CCC1CC2 [Palonosetron hydrochloride] |  |  |  |  | 0.973 | 1 | 1 | 0.998
CC1(C)O[C@@H]2C[C@H]3[C@@H]4CCC5=CC(=O)C=C[C@]5(C)[C@H]4[C@@H](O)C[C@]3(C)[C@]2(C(=O)CO)O1 [Desonide] |  |  |  |  | 0.783 | 0.993 | 0.996 | 1
CC(=O)c1cc2cccc(OCC(O)CNC(C)C)c2o1 (stereo not given) [Befunolol] |  |  |  |  | 1.03 | 1.06 | 1 | 1
CC(C)COC(=O)OCN1C(=O)CN(CCN2CC(=O)N(COC(=O)OCC(C)C)C(=O)C2)CC1=O [Sobuzoxane] |  |  |  |  | 1.04 | 1.08 | 0.998 | 1
O=c1[nH]c(=O)n(C2CCCO2)cc1F (stereo not given) [Tegafur] |  |  |  |  | 1 | 1.01 | 1 | 0.999
C[C@H](N[C@@H](CCc1ccccc1)C(=O)O)C(=O)N1CCC[C@H]1C(=O)O [Enalaprilat dihydrate] |  |  |  |  | 0.99 | 0.986 | 0.992 | 0.995
CC(C)=C/C(C)=N/Nc1nncc2ccccc12 [Budralazine] |  |  |  |  | 1.02 | 1.08 | 0.999 | 0.989
CC(C)(C)NCC(O)CSc1nc(-c2ccc(C(N)=O)s2)cs1 (stereo not given) [Arotinolol hydrochloride] |  |  |  |  | 1.02 | 1 | 0.996 | 1.01
